Test results taken from ChEMBL document CHEMBL3988442, “University of Dundee, Small-Polar-MMV Screening Library” (2021).
For some of these results: Potency and affinity values are given separately.

What was measured:
Set-up in all cases: scale not given: direction of the effect not stated beside the values
[1] = molecular target: Protein translocase subunit SecA (Escherichia coli (strain K12)) (UniProt P10408); experiment: Assay to Identify E. coli SecA ATPase Inhibitors; assay type: functional; details: 30 µM
Chain of Protein translocase subunit SecA (Escherichia coli (strain K12)) (P10408 whole entry): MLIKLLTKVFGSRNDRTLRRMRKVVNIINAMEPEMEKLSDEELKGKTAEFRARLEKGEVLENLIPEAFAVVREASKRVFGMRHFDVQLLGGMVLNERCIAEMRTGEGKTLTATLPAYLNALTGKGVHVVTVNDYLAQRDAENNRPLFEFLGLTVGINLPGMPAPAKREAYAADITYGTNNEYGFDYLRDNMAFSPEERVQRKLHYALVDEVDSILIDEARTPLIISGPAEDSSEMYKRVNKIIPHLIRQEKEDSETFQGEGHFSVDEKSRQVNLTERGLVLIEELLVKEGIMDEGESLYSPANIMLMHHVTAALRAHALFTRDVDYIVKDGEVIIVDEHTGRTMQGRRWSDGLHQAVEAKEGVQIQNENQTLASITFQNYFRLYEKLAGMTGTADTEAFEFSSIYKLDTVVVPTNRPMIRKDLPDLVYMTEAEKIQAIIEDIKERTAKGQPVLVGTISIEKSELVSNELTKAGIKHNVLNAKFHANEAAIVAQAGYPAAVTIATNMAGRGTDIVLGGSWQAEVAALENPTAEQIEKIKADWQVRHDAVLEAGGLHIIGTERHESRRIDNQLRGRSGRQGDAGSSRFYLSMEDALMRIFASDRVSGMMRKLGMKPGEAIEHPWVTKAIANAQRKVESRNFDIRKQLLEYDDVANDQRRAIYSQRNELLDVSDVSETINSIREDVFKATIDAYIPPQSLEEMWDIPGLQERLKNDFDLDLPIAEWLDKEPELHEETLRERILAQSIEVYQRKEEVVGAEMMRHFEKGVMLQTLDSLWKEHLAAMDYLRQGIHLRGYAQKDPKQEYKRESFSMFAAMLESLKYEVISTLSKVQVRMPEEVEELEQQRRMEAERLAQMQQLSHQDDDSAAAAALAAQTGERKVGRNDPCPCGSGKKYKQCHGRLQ

[2] = molecular target: T1, Ubiquitin-activating enzyme e1, putative (Leishmania donovani (strain BPK282A1)) (UniProt E9BSI1); experiment: Leishmania donovani Ubiquitin Activating Enzyme (LdE1); assay type: functional; details: 30 µM
T1 sequence (whole entry): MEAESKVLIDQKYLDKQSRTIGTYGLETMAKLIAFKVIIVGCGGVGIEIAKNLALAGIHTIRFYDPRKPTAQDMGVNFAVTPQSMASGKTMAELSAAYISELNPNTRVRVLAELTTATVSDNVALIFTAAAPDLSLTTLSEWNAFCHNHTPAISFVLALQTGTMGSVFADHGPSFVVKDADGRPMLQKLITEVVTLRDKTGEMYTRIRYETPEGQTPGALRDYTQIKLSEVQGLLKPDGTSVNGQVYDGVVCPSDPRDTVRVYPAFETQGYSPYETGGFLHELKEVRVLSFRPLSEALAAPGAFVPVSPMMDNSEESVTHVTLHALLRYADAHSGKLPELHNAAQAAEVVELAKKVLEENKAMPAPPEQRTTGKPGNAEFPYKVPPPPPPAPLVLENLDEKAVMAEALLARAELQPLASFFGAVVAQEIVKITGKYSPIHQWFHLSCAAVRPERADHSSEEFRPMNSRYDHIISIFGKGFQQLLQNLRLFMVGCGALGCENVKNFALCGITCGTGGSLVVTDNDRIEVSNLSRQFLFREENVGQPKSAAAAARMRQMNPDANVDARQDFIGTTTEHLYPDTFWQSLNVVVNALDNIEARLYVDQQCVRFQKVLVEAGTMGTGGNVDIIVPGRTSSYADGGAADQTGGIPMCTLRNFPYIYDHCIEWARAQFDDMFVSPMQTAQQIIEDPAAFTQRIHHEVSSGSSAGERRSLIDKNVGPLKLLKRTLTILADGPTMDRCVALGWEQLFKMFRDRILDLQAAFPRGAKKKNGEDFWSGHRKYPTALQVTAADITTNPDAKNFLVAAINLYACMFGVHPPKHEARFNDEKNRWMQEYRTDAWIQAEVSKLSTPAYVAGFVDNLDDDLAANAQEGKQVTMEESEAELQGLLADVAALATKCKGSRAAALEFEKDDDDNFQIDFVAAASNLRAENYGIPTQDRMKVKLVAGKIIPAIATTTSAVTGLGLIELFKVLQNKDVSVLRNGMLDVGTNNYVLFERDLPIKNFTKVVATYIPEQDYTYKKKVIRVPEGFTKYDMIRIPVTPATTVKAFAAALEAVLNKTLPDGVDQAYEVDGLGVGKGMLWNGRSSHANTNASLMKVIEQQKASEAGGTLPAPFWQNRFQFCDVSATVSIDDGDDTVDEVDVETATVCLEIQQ

[3] = molecular target: AMP-activated protein kinase, AMPK (Homo sapiens) (UniProt P54646+O43741+P54619+Q9UGJ0+Q9Y478+Q13131+Q9UGI9); experiment: AMP-dependent Kinase enzyme assay. An in vitro enzyme assay that detects ADP turnover that is directly proportional to AMPK activity. This uses naive AMPK that is activated during the assay with MK-8722; assay type: functional; details: 30 µM
[4] = molecular target: Sialic acid-binding Ig-like lectin 9 (Homo sapiens) (UniProt Q9Y336); experiment: Hs-Siglec9 ALPHAscreen SOP 20170721; details: 10 µM
Chain of Sialic acid-binding Ig-like lectin 9 (Homo sapiens) (Q9Y336 whole entry): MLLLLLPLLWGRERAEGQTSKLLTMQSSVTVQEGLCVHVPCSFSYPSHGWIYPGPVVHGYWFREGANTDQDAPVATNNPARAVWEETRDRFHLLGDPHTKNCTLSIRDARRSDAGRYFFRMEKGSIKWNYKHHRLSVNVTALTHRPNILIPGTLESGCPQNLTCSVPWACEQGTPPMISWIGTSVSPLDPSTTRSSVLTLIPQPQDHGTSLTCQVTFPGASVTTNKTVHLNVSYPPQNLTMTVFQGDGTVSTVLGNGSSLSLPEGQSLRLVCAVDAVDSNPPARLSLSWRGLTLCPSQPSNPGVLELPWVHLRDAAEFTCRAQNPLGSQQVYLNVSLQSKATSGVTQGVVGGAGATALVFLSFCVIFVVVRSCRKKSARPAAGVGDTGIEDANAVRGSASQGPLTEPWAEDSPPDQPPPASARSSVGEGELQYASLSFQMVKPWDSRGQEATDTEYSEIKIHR

[5] = test system: Trypanosoma cruzi; experiment: Trypanosoma cruzi phosphomannomutase and mannose-1-phosphate guanylyltransferase assay; assay type: functional; details: 10 µM
[6] = molecular target: T2, Arginase-2, mitochondrial (Homo sapiens) (UniProt P78540); experiment: in vitro enzyme assay to detect the production of urea directly proportional to the activity of Arginase II; assay type: functional; details: 33.3 µM; also: in the data most compounds retested in dose-response had high values
T2 sequence (whole entry): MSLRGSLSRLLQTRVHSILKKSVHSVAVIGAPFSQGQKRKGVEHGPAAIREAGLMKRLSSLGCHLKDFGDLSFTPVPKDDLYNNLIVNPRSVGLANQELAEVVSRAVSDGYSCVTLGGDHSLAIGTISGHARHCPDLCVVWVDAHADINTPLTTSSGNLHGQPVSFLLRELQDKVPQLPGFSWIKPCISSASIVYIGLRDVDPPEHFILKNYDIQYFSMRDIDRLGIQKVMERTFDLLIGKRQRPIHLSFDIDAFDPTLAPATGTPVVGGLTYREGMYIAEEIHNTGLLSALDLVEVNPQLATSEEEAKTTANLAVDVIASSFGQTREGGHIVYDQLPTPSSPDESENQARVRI

[7] = molecular target: T3, Proteasome subunit beta (Trypanosoma cruzi) (UniProt O96673); experiment: Trypanosoma cruzi proteasome chymotrypsin-like activity (TcProtChymo) assay.; also: in the data most compounds retested in dose-response had high values; assay type: functional; details: 9.37 µM
T3 sequence (whole entry): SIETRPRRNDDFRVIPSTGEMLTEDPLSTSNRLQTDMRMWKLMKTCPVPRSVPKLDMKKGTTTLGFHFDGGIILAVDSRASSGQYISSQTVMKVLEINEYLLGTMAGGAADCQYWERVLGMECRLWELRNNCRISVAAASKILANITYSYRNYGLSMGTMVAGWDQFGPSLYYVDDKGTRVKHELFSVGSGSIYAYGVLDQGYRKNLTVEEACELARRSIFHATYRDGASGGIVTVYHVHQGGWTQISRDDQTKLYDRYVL

[8] = species on record: Homo sapiens; experiment: To identify inhibition of the IFN signalling (Jak-Stat) pathway via expression of an eGFP reporter gene under the control of an IFN-stimulated response element (ISRE) containing MxA promoter.; assay type: functional; details: 30 µM
[9] = molecular target: T4, Tyrosyl-tRNA synthetase, putative (Trypanosoma cruzi (strain CL Brener)) (UniProt Q4DSP6); experiment: Trypanosoma cruzi tyrosyl tRNA synthetase (TcYRS) _High Tyrosine SOP; assay type: functional; details: 30 µM; also: in the data most compounds retested in dose-response had high values
T4 sequence (whole entry): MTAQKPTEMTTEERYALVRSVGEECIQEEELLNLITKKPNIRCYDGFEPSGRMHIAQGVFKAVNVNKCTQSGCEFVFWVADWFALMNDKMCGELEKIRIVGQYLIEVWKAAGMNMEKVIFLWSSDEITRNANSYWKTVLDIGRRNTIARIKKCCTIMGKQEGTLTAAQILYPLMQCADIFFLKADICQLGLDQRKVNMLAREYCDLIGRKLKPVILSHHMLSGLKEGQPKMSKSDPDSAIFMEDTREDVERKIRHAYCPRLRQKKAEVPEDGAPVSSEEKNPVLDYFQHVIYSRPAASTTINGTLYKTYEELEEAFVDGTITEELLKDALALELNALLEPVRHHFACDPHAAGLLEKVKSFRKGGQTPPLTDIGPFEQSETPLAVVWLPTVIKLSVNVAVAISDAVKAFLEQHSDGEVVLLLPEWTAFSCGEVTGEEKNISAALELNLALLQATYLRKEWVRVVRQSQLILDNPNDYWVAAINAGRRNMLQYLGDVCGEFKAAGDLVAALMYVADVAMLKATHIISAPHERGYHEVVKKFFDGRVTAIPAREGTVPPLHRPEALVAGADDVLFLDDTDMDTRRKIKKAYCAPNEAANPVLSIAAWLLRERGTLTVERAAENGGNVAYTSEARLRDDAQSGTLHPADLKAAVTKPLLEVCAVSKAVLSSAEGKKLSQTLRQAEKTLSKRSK

[10] = molecular target: T4, Tyrosyl-tRNA synthetase, putative (Trypanosoma cruzi (strain CL Brener)); experiment: Trypanosoma cruzi tyrosyl tRNA synthetase (TcYRS) SOP; assay type: functional; details: 30 µM
[11] = molecular target: Chromo domain-containing protein 1 (Saccharomyces cerevisiae (strain ATCC 204508 / S288c) (Baker's yeast)) (UniProt P32657); experiment: ScCHD-1 Enzyme Inhibition Assay; assay type: functional; details: 30 µM; also: in the data most compounds retested in dose-response had high values
Chain of Chromo domain-containing protein 1 (Saccharomyces cerevisiae (strain ATCC 204508 / S288c) (Baker's yeast)) (P32657 whole entry, the tested form may be a part): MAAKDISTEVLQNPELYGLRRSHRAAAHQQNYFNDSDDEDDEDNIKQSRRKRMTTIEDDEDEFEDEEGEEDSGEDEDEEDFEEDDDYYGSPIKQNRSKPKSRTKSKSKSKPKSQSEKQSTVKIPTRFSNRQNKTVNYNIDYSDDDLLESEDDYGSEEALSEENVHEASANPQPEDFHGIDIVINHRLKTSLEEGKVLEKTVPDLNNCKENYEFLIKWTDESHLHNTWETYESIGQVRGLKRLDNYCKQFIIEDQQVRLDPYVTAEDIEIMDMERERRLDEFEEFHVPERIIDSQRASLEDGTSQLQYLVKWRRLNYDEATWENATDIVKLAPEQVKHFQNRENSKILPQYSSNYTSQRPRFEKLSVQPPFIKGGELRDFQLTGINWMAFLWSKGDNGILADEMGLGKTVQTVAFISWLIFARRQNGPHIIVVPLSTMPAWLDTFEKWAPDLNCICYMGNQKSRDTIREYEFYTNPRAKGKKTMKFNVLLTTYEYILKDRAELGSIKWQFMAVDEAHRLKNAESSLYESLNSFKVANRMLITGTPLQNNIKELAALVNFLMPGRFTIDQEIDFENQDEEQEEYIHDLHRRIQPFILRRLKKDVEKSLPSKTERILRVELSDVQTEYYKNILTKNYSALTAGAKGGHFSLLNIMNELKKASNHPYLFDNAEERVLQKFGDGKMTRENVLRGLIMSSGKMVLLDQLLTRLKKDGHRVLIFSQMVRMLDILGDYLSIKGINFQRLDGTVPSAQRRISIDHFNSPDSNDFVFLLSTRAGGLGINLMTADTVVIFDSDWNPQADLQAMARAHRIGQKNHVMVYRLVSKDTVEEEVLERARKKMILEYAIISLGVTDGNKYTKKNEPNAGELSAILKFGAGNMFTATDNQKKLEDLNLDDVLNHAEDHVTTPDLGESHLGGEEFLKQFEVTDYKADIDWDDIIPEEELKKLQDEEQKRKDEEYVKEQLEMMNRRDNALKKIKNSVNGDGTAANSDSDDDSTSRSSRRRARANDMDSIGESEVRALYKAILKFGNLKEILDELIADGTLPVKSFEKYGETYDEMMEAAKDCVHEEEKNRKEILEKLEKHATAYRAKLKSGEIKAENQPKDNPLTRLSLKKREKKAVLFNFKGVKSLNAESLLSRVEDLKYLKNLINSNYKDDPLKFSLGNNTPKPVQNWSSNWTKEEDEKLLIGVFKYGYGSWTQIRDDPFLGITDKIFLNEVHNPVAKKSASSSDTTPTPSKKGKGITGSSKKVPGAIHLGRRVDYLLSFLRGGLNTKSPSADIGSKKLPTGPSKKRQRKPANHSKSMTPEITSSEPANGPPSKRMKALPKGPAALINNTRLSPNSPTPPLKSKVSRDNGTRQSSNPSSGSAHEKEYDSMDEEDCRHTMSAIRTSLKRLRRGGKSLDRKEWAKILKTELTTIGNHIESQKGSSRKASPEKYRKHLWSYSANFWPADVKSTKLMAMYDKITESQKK

SMILES | Percent Effect [1] [%] | Percent Effect [2] [%] | Percent Effect [3] [%] | Percent Effect [4] [%] | Percent Effect [5] [%] | Percent Effect [6] [%] | Percent Effect [7] [%] | Percent Effect [8] [%] | Percent Effect [9] [%] | Percent Effect [10] [%] | Percent Effect [11] [%]
Cc1nnc(NC(=O)NCc2cc(F)cc(F)c2)s1 | -1.16 | 21.1 | -3.09 | -15.6 | -9.43 | 5.75 | 10.7 | 13.5 | 4.43 | 13.6 | -3.4
CSC(C)(C)CNC(=O)NC1CCN(C)CC1 | -2.43 | 5.33 | -2.46 | 7.43 | 3.21 | 15.6 | 0 | 21.1 | 4.92 | 6.17 | -2.97
O=C(NC1CCCC1)NC1CCC(C(=O)N2CCSCC2)CC1 (stereo not drawn) | -4.05 | 2.6 | 5.55 | 0.598 | -5.61 | -2.76 | 3.33 | 23.7 | 2.15 | -1.24 | -0.623
CC(C)(NCC(=O)NCCC#N)c1ccc2c(c1)OCCO2 | -3.57 | 27 | -8.79 | 1.26 | 3.49 | -8.42 | 17.3 | 3.81 | 4.43 | 23.5 | -9.99
CNC(=O)[C@@]12CCO[C@@H]1CCN(S(=O)(=O)c1cccnc1)C2 | -5.53 | 10.8 | 0.489 | -1.11 | 4.99 | -3.5 | 9.96 | 4.96 | 5.41 | 12.8 | 0.201
O=S(=O)(c1cccnc1)N1CCN(CCn2ccnc2)CC1 | -4.58 | 5.48 | -1.26 | 0.536 | -8.81 | -0.455 | 11.7 | -0.863 | 5.38 | 12.5 | -5.5
O=C(CN1CCN(CC(O)C2CC2)CC1)NCc1ccc(F)cc1 (stereo not drawn) | -3.06 | 10.4 | 6.87 | 0.218 | 4.83 | 9.68 | 13.1 | 22.2 | 8.47 | 19.2 | -7.59
O=C1CCc2cc(C(=O)NCc3ccc(-n4cncn4)nc3)ccc2N1 | -8 | 8.11 | -0.201 | 4.21 | -5.19 | 0.802 | -4.68 | 10.4 | 4.43 | 1.24 | 23.8
